High-throughput results: PubChem, National Center for Advancing Translational Sciences (NCATS)
pS6 MEF inh: mTORC1 pathway inhibition measured by phospho-rpS6; Tsc2-/- p53-/- MEF, phospho-rpS6 immunofluorescence/PI, 24 h; Potency, µM (top dose mostly 38.3 µM), most hits filed as inhibitors; 0.78% of 44,000 active; AID 493208; further: nearly all actives have a fitted effect of over 50% in size
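Readout is phospho-S6 Alexa 488 signal normalized to PI per well, reported as % active cells with thresholds set from rapamycin (7.5 nM) and DMSO controls. Cells: Tsc2-/-, p53-/- MEFs, 24 hrs compound at 37 C; PI cell number serves as viability.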
OvCa metastasis: blocks SKOV3ip1 adhesion and invasion in omental model. SKOV3ip1-GFP adhesion/invasion on 3D omental model, fluorescence. AID 1963576. 0.1% of 46,000 active. Potency, µM (doses to about 45.8 µM), usual class: inhibitors; further: nearly all actives have a fitted effect of over 65% in size
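Primary human omental fibroblast/mesothelial 3D culture pre-formed 48 h. SKOV3ip1-GFP cells added with compounds (0.36-46 umol/L), incubated 2 h RT/16 h 37 C, fixed; GFP cells quantified at 488/509 nm.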
PMP22 txn prim: modulators of PMP22 gene transcription in S16 Schwann cells; Potency, µM (series often up to 57.5 µM), usual class: inhibitors; S16 Pmp22-F2sN Schwann cells, FLuc/NLuc coincidence luminescence, 24 h; 2% of 43,000 active; active means clear falling dose curves in both reporters; inconclusive means both reporters move, but less clearly or upward; inactive means either reporter flat; the % is the NLuc reporter signal
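Rat S16 Pmp22-F2sN cells, 500-1,000/well in phenol red-free DMEM + 10% FBS, compound-treated 24 h (37C, 5% CO2). Luminescence: FLuc read, Stop&Glo added, NLuc read.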
S16 viability: toxic to S16 Pmp22-F2sN Schwann cells. AID 1508642. Potency, µM (top dose mostly 57.5 µM), most hits filed as cytotoxic. 0.48% of 43,000 active. S16 Pmp22-F2sN Schwann cells (luciferase reporters placed in the Pmp22 gene) viability, CellTiter-Glo, 24 h; further: nearly all actives have a fitted effect of over 65% in size
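Seed 500-1,000 S16 Pmp22-F2sN cells per well in phenol-red-free DMEM with 10% heat-inactivated FBS; pin-add 23 nL compound; incubate 24 h at 37C; add CellTiter-Glo, wait 15 min protected from light; read luminescence.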
NLuc sat counter: NanoLuc enzyme inhibition artifact for PMP22 screen; 4% of 690 active; Potency, µM (top dose mostly 57.5 µM), most hits filed as inhibitors; shares compounds with PMP22 txn prim; Secreted NLuc enzyme (filtered S16 cell medium), Nano-Glo luminescence
NLuc Km counter: counter-screen for PMP22 expression modulators: NanoLuc inhibition at Km; 5% of 690 active; secreted NLuc enzyme, coelenterazine luminescence, Km conditions; shares compounds with PMP22 txn prim; Potency, µM (doses to about 57.5 µM), most hits filed as inhibitors
FLuc ctr PMP22: firefly luciferase enzyme inhibition artifact for PMP22 screen; shares compounds with PMP22 txn prim; AID 1508640; Potency, µM (series often up to 57.5 µM), usual class: inhibitors; purified P. pyralis FLuc, luminescence, 10 min; 690 tested, under 10 active
Target sequence (P08659 whole entry, looked up): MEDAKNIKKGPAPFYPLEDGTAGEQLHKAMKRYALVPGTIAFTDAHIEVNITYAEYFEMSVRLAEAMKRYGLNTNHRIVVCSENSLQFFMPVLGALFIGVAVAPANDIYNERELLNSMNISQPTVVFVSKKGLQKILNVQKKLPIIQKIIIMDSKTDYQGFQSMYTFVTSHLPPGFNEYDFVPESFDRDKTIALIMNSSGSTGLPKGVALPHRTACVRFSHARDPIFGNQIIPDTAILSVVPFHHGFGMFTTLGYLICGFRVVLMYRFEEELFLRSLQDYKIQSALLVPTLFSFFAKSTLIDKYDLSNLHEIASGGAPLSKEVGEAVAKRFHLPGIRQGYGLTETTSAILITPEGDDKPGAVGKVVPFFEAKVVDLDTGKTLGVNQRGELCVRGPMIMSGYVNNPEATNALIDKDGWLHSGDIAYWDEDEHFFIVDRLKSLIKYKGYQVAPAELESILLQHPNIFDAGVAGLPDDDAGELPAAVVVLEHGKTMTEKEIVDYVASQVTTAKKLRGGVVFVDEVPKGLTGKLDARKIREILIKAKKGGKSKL
S16 F2sN tox cnf: S16 Schwann cell cytotoxicity, confirmatory | shares compounds with PMP22 txn prim | S16 Schwann cells viability, CellTiter-Glo ATP luminescence, 24 h | Potency, µM (doses to about 57.5 µM), usual class: cytotoxic | 7% of 690 active | AID 1508641
PMP22 txn conf: PMP22 transcription modulation, confirmatory. Potency, µM (doses to about 57.5 µM), usual class: inhibitors. 22% of 690 active. S16 Schwann cells Pmp22-F2sN, dual luciferase, 24 h. shares compounds with PMP22 txn prim. AID 1508646; active means clear falling dose curves in both reporters; inconclusive means both reporters move, but less clearly or upward; inactive means either reporter flat; the % is the FLuc reporter signal
PMP22 prot conf: confirmation of modulators of rat PMP22 protein expression; shares compounds with PMP22 txn prim; S16 Schwann cells Pmp22-HiBiT, luminescence, 48 h; Potency, µM (titrated, usually from 27.9 µM), actives largely listed as inhibitors; 95 tested, under 10 active
Target sequence (P25094 whole entry, looked up): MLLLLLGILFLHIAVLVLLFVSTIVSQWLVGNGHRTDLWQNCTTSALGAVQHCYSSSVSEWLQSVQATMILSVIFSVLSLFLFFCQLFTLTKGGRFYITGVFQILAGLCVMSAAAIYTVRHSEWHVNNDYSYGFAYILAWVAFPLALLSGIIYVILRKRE
A number is an active result; 0 = inactive; ? = inconclusive; - = no result shown. An excerpt weighted towards active compounds, which were near 2.6% of everything screened. Unless noted, the call rests on the fitted dose curve; in most records, active means well fitted curve in the direction sought with a large enough effect; inconclusive means small, poorly fitted or top-dose-only effect, or another doubt; inactive means no such curve, though single readings can be large; an effect the other way counts as inactive or inconclusive.

SMILES	pS6 MEF inh	OvCa metastasis	PMP22 txn prim	S16 viability	NLuc sat counter	NLuc Km counter	FLuc ctr PMP22	S16 F2sN tox cnf	PMP22 txn conf	others
COc1ccccc1NC(=O)CSc1nnc2c3ccccc3n(C(C)C)c2n1	15µM	0	?	?	-	-	-	-	-
CCCS(=O)(=O)c1ncc(Cl)c(C(=O)Nc2c(C(=O)c3ccccc3)oc3ccccc23)n1	0	0	?	0	-	-	-	-	-
COc1ccc(-c2noc(CSc3nnc(-c4ccncc4)n3-c3cccc(C)c3)n2)cc1OC	0	0	10µM	0	?	?	0	0	0
CCOC(=O)c1c(C)oc2nc(C)nc(NCCc3ccc(OCC)cc3)c12	0	0	14µM	0	?	?	0	0	?
Cc1ccc(NCc2nc3ccccc3n2CCOc2ccccc2C)cc1	0	0	?	?	-	-	-	-	-
CC1=Nc2cc(C(=O)NCCc3ccc(Cl)cc3)ccc2Sc2c(C)ccc(C)c21	0	0	7.8µM	0	0	0	0	?	?
Nc1c(C(=O)Nc2ccc(C(=O)O)cc2)sc2nc3c(cc12)CCCC3	0	0	0	0	-	-	-	-	-
Cc1ccc(NCc2cc3cc4c(cc3n(CC(=O)Nc3ccc(C)cc3)c2=O)OCCO4)cc1	4.6µM	0	?	?	-	-	-	-	-
CCN(Cc1ccccc1)C(=O)Cn1c(=O)n(-c2ccccc2)c(=O)c2c1c1cc(C)ccc1n2C	0	0	18µM	?	0	0	0	0	?
O=C(NCCCNc1nc(Nc2cccc(NC(=O)N3CCCC3)c2)ncc1I)c1cccs1	-	0	-	-	-	-	-	-	-
COc1cc2c(cc1OC)C(COc1ccc3c(C)cc(=O)oc3c1)N(C(=O)c1ccc(C)cc1)CC2 (stereo not drawn)	0	0	?	?	0	0	0	0	?
CCOC(=O)[C@H]1O[C@H]1C(=O)N[C@@H](CC(C)C)C(=O)NCCC(C)C	-	0	-	-	-	-	-	-	-
COc1cc(NS(=O)(=O)c2ccc(-c3cc(C)no3)cc2)cc(OC)c1	?	0	3.4µM	?	-	-	-	-	-
Oc1ccc(NCc2ccccc2OCc2ccccc2F)cc1	0	?	20µM	28µM	?	?	?	0	0
C=C[C@@H]1CN2CCC1C[C@@H]2C(O)c1ccnc2ccc(OC)cc12 (stereo partly drawn)	-	0	-	-	-	-	-	-	-
O=C(NCCC1=CCCCC1)c1ccc2c(c1)N(Cc1ccccc1)C(=O)c1ccccc1S2=O (stereo not drawn)	0	0	13µM	0	0	0	0	0	0
c1cc(OCCN2CCCCC2)cc(-c2n[nH]c3ccc(-c4ncn[nH]4)cc23)c1	-	0	-	-	-	-	-	-	-
Cc1ccc(C)c(Nc2nn3c(=O)c4ccc(C(=O)NCCc5ccccc5)cc4nc3s2)c1	0	0	13µM	0	?	0	0	19µM	11µM
C[C@@H](Cc1cc2c(c(C(N)=O)c1)N(CCCO)CC2)NCCOc1ccccc1OCC(F)(F)F	-	0	-	-	-	-	-	-	-
CCCCCn1c(=N)n(CC(O)COc2cccc(C)c2)c2ccccc21 (stereo not drawn)	3.7µM	?	18µM	?	0	0	0	22µM	16µM
O=C(CSC1=Nc2ccccc2N=C(c2ccc(F)cc2)C1)Nc1ccccc1	0	0	0	0	-	-	-	-	-
Cc1ccc(NC(=O)N2CCc3cc(S(=O)(=O)N4CCC(C)CC4)ccc32)cc1F	0	0	8.9µM	0	0	0	0	?	15µM	PMP22 prot conf=0
CCOc1ccc(CCNC(=O)c2ccc(Nc3nc4ccccc4n4nnnc34)cc2)cc1OCC	0	0	?	0	-	-	-	-	-
Cc1c(Cl)cccc1Nc1nn2c(=O)c3ccc(C(=O)NCCc4ccccc4)cc3nc2s1	0	0	10µM	?	0	?	0	27µM	15µM
NC1=N[C@@]2(c3cc(NC(=O)c4ccc(F)cn4)ccc3F)COC[C@@H]2CS1	-	0	-	-	-	-	-	-	-
SMILES	pS6 MEF inh	OvCa metastasis	PMP22 txn prim	S16 viability	NLuc sat counter	NLuc Km counter	FLuc ctr PMP22	S16 F2sN tox cnf	PMP22 txn conf	others
CC(C)(C)OC(=O)N[C@H]1CCCCCC=C[C@@H]2C[C@@]2(C(=O)NS(=O)(=O)C2CC2)NC(=O)[C@@H]2C[C@@H](OC(=O)N3Cc4cccc(F)c4C3)CN2C1=O	-	0	-	-	-	-	-	-	-
COc1ccc(-n2c(SCc3nc(-c4ccc(Cl)cc4)no3)nnc2-c2ccncc2)cc1	0	0	?	?	-	-	-	-	-
Cc1ccc(Cn2c(C)c3cnn(CC(=O)N4CCN(c5cc(C)ccc5C)CC4)c(=O)c3c2C)cc1	0	0	12µM	0	0	0	0	0	0
CCc1ccc(CNC(=O)c2ccc3c(c2)c(C)c(C)n3Cc2ccccc2)cc1	0	0	0	0	-	-	-	-	-
O=C(NCCC1=CCCCC1)c1ccc2c(c1)N(Cc1ccc(Cl)cc1)C(=O)c1ccccc1S2=O (stereo not drawn)	0	0	?	0	-	-	-	-	-
CCC1=Nc2cc(C(=O)NCCc3ccc(OC)c(OC)c3)ccc2Sc2ccccc21	0	0	?	0	-	-	-	-	-
CC(=O)c1ccc(NC(=O)CSC2=Nc3ccccc3N=C(c3ccc(F)cc3)C2)cc1	0	0	15µM	?	?	?	0	0	?
CCOC(=O)C1CCN(c2nc(-c3ccc(Br)cc3)nc3ccccc23)CC1	0	0	15µM	?	0	0	0	0	0
CNC(=O)c1cc(Nc2nnc(-c3ccc(O)cc3)c3ccccc23)ccc1OC	0	0	0	?	-	-	-	-	-
CNC1CCC(N(Cc2cccc(-c3ccncc3)c2)C(=O)c2sc3ccccc3c2Cl)CC1 (stereo not drawn)	-	0	-	-	-	-	-	-	-
CCOC(=O)c1cc2c(=O)n3ccccc3nc2n(C)c1=NC(=O)c1c(-c2c(F)cccc2Cl)noc1C	0	0	2.1µM	0	?	0	0	0	0
CCC(Sc1nc2ccccc2c2nc(-c3ccccc3)nn12)C(=O)Nc1cccc(OC)c1 (stereo not drawn)	0	0	13µM	?	0	0	0	0	15µM	PMP22 prot conf=?
